Values without a mark were called inactive. Active and inactive are the calls of the source.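 How the source made its calls: active means inhibition above 20%; inactive means the rest.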 Peptide text beside a SMILES is read from it. * marks the point of attachment. Cbz = O=C(OCc1ccccc1)*
Assay: yeast 26S proteasome protease site inhibitors – biochemical, fluorogenic peptides, secondary, counter-screen for 26S proteasome disassembly project (AID 2132)
Conditions: fluorogenic peptide cleavage rate, with Ac-nLPnLD-amc, at 100 µM, active compounds read high

Row | Structure (SMILES) | inhibition
1 | CC(=O)N1C(=O)C(=C2C=C(C)OC(C)=C2)c2ccccc21 | 20%
2 | CC(C)C[C@@H](C=O)NC(=O)[C@H](CC(C)C)NC(=O)[C@H](CC(C)C)NC(=O)OCc1ccccc1 (Cbz-Leu-Leu-Leu-aldehyde) | 27% (active)

— PubChem BioAssay AID2132 (NMMLSC, 2009)
